Values joined by “and” are separate entries in the source; they are usually repeats but may differ in a detail not shown here. Equal entries are not always repeated. Records with an inconclusive call do not appear. A structure can be active in one record and inactive in another. Active and inactive are the calls of the source. How the source made its calls: active means hit-call score of the fitted dose curve at least 0.9, where 1 is the maximum; inconclusive means response in the unintended direction; inactive means score below 0.9.
How the values were obtained:
[1] = ACEA_AR_agonist_AUC_viability: ACEA Biosciences xCELLigence Real-Time Cell Analysis on Androgen Receptor Agonism for Viability (AID 2283775);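 on AC50: viability read 80 hours after compound addition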
Method in brief: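 Viability endpoint from xCELLigence impedance in 22Rv1 prostate cells at 80 h. Eight-point series, 100 uM maximum final.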

[2] = ACEA_AR_antagonist_AUC_viability: ACEA Biosciences xCELLigence Real-Time Cell Analysis on Androgen Receptor Antagonism for Viability (AID 2283776);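 further: 22Rv1 human prostate cancer cells growing on impedance electrode plates; area under impedance growth curve at 80 h after dosing as viability; hits lower the growth signal relative to DMSO meaning cytotoxicity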
Method in brief: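 Impedance read-out (RT-CES): area under growth curve at 80 h post-dose, loss of signal scored vs DMSO baseline. 22Rv1 cells; 8-pt 1:4 series, top 100 uM final, ≤0.5% DMSO; biological duplicate.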

[3] = ACEA_ER_AUC_viability: ACEA Biosciences xCELLigence Real-Time Cell Analysis on Estrogen Receptor Agonism for Viability (AID 2283782);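 further: hit means loss of impedance signal meaning reduced cell growth or viability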
Method in brief: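 Continuous-exposure impedance cell analysis uses T-47D cells in charcoal-stripped serum, eight 1:4 dilutions topping at 100 uM final, biological duplicate. Area under the growth curve at 80 h is fitted against DMSO baseline.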

[4] = system: zebrafish Estrogen Receptor (ESR2B), gene 317733; experiment: ATG_zfER2b_XSP1: Attagene TRANS-FACTORIAL Multi-Species (XSP1) HepG2 Assay for zebrafish Estrogen Receptor (ESR2B) (AID 2283773)
Method in brief: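 Human hepatoma HepG2, transiently transfected with multi-reporter units; exogenous zebrafish ESR2B-Gal4 activity measured. Exposure 24 h alongside 3 nM 6-alpha-fluorotestosterone to partly stimulate AR.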

[5] = ATG_M_06_XSP1: Attagene TRANS-FACTORIAL Multi-Species (XSP1) HepG2 Assay for M06 Transcription Factor (Internal Marker) (AID 2283790)
Method in brief: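 This background-control readout tracks M06 reporter mRNA, measured by RT-PCR and capillary electrophoresis. HepG2 cells transiently carrying the GAL4-UAS reporter panel were dosed for 24 h with 3 nM 6-alpha-fluorotestosterone added for partial AR stimulation; increases were scored relative to DMSO.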

[6] = ATG_M_61_XSP1: Attagene TRANS-FACTORIAL Multi-Species (XSP1) HepG2 Assay for M61 Transcription Factor (Internal Marker) (AID 2283797)
Method in brief: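 Background-control readout: reporter transcripts measured by RT-PCR and capillary electrophoresis 24 h after dosing transiently transfected HepG2 multi-reporter cells, with 3 nM 6-alpha-fluorotestosterone present. Fitted in the positive direction relative to DMSO.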

[7] = target: Peroxisome proliferator-activated receptor gamma (Homo sapiens) (UniProt P37231); experiment: ATG_hPPARg_XSP1: Attagene TRANS-FACTORIAL Multi-Species (XSP1) HepG2 Assay for human Peroxisome Proliferator-activated Receptor gamma (PPARg) (AID 2283800)
Sequence of Peroxisome proliferator-activated receptor gamma (Homo sapiens) (P37231 whole entry, looked up, the tested form may be a part): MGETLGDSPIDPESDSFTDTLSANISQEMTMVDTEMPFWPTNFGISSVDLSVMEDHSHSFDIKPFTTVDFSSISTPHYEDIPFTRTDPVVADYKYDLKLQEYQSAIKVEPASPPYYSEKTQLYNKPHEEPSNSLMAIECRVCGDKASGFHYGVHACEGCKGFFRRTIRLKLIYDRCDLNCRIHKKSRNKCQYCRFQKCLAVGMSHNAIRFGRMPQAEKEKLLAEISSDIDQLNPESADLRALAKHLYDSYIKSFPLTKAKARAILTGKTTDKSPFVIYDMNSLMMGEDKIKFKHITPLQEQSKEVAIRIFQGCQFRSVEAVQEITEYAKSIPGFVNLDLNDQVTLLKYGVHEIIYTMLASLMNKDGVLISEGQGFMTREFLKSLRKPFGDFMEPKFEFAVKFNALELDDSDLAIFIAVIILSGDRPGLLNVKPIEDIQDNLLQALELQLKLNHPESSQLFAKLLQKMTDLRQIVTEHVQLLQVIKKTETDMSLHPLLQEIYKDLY
Method in brief: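 Reporter mRNA induction, measured by RT-PCR with capillary electrophoresis 24 h after dosing, scored as gain over DMSO. Transfected HepG2 cells express exogenous NR-Gal4 chimeras driving GAL4-UAS reporters; medium includes 3 nM 6-alpha-fluorotestosterone.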

[8] = system: zebrafish Peroxisome Proliferator-activated Receptor gamma (PPARg), gene 557037; experiment: ATG_zfPPARg_XSP1: Attagene TRANS-FACTORIAL Multi-Species (XSP1) HepG2 Assay for zebrafish Peroxisome Proliferator-activated Receptor gamma (PPARg) (AID 2283801)
Method in brief: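 Trans-activation readout of chimeric zebrafish PPARg–GAL4 in transiently transfected human HepG2 cells, 24 h chemical exposure (medium includes 3 nM 6-alpha-fluorotestosterone). Reporter transcripts measured by RT-PCR and capillary electrophoresis, fitted as gain over DMSO.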

[9] = target: Nuclear receptor subfamily 1 group I member 2 (Mus musculus) (UniProt O54915); experiment: ATG_mPXR_XSP1: Attagene TRANS-FACTORIAL Multi-Species (XSP1) HepG2 Assay for mouse Pregnane X Receptor (PXR) (AID 2283803)
Sequence of Nuclear receptor subfamily 1 group I member 2 (Mus musculus) (O54915 whole entry, looked up, the tested form may be a part): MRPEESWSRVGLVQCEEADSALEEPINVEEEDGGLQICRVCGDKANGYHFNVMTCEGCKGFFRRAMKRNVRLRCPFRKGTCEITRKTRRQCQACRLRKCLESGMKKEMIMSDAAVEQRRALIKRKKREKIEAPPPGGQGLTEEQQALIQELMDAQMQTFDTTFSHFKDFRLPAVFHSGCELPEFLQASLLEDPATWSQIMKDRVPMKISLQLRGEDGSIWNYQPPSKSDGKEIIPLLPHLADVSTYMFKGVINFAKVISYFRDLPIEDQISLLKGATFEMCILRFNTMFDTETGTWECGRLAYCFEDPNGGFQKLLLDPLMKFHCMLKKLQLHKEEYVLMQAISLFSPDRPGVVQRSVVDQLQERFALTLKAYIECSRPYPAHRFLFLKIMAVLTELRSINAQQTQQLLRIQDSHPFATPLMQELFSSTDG
Method in brief: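 Transiently transfected HepG2 cells expressing a receptor-Gal4 chimera drive a GAL4-UAS reporter; 3 nM 6-alpha-fluorotestosterone included. Reporter mRNA read 24 h post-dose by RT-PCR and capillary electrophoresis; gain of signal relative to DMSO.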

[10] = target: human Thyroid hormone Receptor alpha (TRa), THRA (gene 7067) (UniProt P10827); experiment: ATG_hTRa_XSP1: Attagene TRANS-FACTORIAL Multi-Species (XSP1) HepG2 Assay for human Thyroid hormone Receptor alpha (TRa) (AID 2283805)
Sequence of human Thyroid hormone Receptor alpha (TRa), THRA (gene 7067) (P10827 whole entry, looked up, the tested form may be a part): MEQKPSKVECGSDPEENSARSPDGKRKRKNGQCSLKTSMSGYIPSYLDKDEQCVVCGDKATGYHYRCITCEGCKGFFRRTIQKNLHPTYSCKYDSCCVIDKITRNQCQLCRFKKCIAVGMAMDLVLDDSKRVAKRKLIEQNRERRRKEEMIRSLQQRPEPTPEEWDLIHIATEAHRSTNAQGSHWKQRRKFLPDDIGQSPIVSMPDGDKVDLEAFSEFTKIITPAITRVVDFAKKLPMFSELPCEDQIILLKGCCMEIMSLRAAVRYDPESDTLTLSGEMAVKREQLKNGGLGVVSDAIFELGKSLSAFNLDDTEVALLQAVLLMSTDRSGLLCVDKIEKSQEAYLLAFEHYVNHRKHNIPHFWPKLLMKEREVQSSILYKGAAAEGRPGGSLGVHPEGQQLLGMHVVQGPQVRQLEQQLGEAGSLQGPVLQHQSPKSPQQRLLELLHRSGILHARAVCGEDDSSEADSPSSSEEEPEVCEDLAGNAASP
Method in brief: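 Reporter transcripts from the human TRa-Gal4 TRANS unit quantified by RT-PCR, fluorescent labeling and capillary electrophoresis after 24 hours of chemical exposure in transfected HepG2 cells; medium contains 3 nM 6-alpha-fluorotestosterone. Positive direction fit against DMSO.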

[11] = target: zebrafish Thyroid Hormone Receptor alpha (TRa), thraa (gene 30670) (UniProt Q98867); experiment: ATG_zfTRa_XSP1: Attagene TRANS-FACTORIAL Multi-Species (XSP1) HepG2 Assay for zebrafish Thyroid Hormone Receptor alpha (TRa) (AID 2283807)
Sequence of zebrafish Thyroid Hormone Receptor alpha (TRa), thraa (gene 30670) (Q98867 whole entry, looked up, the tested form may be a part): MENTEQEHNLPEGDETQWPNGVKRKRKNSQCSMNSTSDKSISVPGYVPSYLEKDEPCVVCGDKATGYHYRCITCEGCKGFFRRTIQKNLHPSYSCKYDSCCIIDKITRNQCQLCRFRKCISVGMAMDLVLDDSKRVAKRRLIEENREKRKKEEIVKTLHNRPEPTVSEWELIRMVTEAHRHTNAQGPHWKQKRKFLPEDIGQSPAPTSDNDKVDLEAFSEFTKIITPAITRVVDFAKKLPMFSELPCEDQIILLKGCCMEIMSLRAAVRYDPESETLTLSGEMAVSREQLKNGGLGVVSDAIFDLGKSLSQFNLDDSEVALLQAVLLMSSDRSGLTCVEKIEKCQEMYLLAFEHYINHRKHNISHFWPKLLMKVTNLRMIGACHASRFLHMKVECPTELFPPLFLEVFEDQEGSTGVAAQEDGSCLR
Method in brief: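 Reporter transcripts driven by a chimeric zebrafish TRa–Gal4 protein were measured by RT-PCR with fluorescent labelling and capillary electrophoresis. These came from transiently transfected HepG2 cells after 24 h chemical exposure, with 3 nM 6-alpha-fluorotestosterone added; baseline was DMSO.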

[12] = target: human Thyroid hormone Receptor beta (TRb), THRB (gene 7068) (UniProt P10828); experiment: ATG_hTRb_XSP1: Attagene TRANS-FACTORIAL Multi-Species (XSP1) HepG2 Assay for human Thyroid hormone Receptor beta (TRb) (AID 2283808)
Sequence of human Thyroid hormone Receptor beta (TRb), THRB (gene 7068) (P10828 whole entry, looked up, the tested form may be a part): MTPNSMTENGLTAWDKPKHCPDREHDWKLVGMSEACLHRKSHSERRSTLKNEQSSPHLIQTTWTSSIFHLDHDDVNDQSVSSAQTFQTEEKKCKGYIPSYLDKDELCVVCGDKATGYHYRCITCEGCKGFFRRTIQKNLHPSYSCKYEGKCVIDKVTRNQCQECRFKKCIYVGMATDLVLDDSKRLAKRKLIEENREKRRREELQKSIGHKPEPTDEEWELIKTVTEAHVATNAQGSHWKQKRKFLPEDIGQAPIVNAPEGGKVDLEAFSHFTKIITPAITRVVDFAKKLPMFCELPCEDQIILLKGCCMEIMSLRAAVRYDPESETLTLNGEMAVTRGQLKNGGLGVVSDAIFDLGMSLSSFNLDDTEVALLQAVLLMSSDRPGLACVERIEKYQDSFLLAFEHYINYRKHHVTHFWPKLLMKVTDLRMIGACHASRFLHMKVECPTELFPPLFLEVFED
Method in brief: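 Readout is reporter mRNA induction measured by RT-PCR, fluorescent labelling and capillary electrophoresis, fitted upward relative to DMSO. Transiently transfected human HepG2 cells expressing NR-Gal4 chimeras were dosed for 24 h, medium containing 3 nM 6-alpha-fluorotestosterone.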

[13] = system: frog Estrogen Receptor (ESR2), gene 100174814; experiment: ATG_frER2_XSP1: Attagene TRANS-FACTORIAL Multi-Species (XSP1) HepG2 Assay for frog Estrogen Receptor (ESR2) (AID 2283774)
Method in brief: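 Multiplexed TRANS-format reporter assay in human hepatoma HepG2: chimeric nuclear receptor-Gal4 activity reported as mRNA induction at 24 h, detected by fluorescent RT-PCR products on capillary electrophoresis and fitted upward from DMSO baseline.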

[14] = system: frog Estrogen Receptor (ESR1), gene 398734; experiment: ATG_frER1_XSP1: Attagene TRANS-FACTORIAL Multi-Species (XSP1) HepG2 Assay for frog Estrogen Receptor (ESR1) (AID 2283777)
Method in brief: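 After transient transfection and 24 h compound treatment, total RNA from HepG2 cells was reverse-transcribed, amplified, FAM-labeled and resolved by capillary electrophoresis. Signal increases were fitted against DMSO controls.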

[15] = target: chicken Estrogen Receptor (ESR1), ESR1 (gene 396099) (UniProt P06212); experiment: ATG_chERa_XSP1: Attagene TRANS-FACTORIAL Multi-Species (XSP1) HepG2 Assay for chicken Estrogen Receptor (ESR1) (AID 2283779)
Sequence of chicken Estrogen Receptor (ESR1), ESR1 (gene 396099) (P06212 whole entry, looked up, the tested form may be a part): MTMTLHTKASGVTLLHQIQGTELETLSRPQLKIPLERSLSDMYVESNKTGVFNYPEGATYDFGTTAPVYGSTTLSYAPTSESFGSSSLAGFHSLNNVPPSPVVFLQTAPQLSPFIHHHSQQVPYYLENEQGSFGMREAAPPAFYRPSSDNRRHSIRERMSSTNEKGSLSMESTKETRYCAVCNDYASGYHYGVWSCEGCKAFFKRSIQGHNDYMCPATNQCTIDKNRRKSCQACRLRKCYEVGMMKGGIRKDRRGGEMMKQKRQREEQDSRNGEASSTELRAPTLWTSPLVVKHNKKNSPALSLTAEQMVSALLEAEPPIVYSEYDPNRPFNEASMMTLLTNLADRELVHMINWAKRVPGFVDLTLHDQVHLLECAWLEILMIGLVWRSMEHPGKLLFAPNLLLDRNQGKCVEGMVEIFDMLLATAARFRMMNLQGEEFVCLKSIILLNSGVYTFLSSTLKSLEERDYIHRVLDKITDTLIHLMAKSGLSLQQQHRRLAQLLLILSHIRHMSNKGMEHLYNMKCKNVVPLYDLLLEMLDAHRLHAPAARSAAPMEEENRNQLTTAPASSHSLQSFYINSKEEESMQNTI
Method in brief: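 Gain-of-signal reporter transcription, relative to DMSO, was scored in transiently transfected HepG2 cells after a 24 h dose. Fluorescence intensity of amplified, digested reporter cDNA fragments served as the endpoint.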

[16] = system: turtle Estrogen Receptor (ESR1), gene 101933533; experiment: ATG_trERa_XSP1: Attagene TRANS-FACTORIAL Multi-Species (XSP1) HepG2 Assay for turtle Estrogen Receptor (ESR1) (AID 2283781)
Method in brief: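 Cell-based chimeric NR-Gal4 transactivation; HepG2; 24 h dosing; mRNA reporter detected by RT-PCR and capillary electrophoresis fluorescence.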

[17] = system: turtle Thyroid Hormone Receptor, alpha (TRa), gene 101949057; experiment: ATG_trTRa_XSP1: Attagene TRANS-FACTORIAL Multi-Species (XSP1) HepG2 Assay for turtle Thyroid Hormone Receptor, alpha (TRa) (AID 2283806)
Method in brief: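 After 24 h chemical exposure, reporter transcripts were measured by RT-PCR with fluorescent primer extension, HpaI digestion and capillary electrophoresis. Cells were transiently transfected HepG2 expressing exogenous NR-Gal4 chimeras; medium contained 3 nM 6-alpha-fluorotestosterone; fitted upward relative to DMSO.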

[18] = target: AR (gene 367) (UniProt P10275); experiment: ACEA_AR_antagonist_80hr: ACEA Biosciences xCELLigence Real-Time Cell Analysis on Androgen Receptor Antagonism for Proliferation (AID 2283787);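 further: 22Rv1 human prostate cancer cells with growth followed by electrical impedance; hits lower the impedance growth signal relative to DMSO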
Sequence of AR (gene 367) (P10275 whole entry, looked up): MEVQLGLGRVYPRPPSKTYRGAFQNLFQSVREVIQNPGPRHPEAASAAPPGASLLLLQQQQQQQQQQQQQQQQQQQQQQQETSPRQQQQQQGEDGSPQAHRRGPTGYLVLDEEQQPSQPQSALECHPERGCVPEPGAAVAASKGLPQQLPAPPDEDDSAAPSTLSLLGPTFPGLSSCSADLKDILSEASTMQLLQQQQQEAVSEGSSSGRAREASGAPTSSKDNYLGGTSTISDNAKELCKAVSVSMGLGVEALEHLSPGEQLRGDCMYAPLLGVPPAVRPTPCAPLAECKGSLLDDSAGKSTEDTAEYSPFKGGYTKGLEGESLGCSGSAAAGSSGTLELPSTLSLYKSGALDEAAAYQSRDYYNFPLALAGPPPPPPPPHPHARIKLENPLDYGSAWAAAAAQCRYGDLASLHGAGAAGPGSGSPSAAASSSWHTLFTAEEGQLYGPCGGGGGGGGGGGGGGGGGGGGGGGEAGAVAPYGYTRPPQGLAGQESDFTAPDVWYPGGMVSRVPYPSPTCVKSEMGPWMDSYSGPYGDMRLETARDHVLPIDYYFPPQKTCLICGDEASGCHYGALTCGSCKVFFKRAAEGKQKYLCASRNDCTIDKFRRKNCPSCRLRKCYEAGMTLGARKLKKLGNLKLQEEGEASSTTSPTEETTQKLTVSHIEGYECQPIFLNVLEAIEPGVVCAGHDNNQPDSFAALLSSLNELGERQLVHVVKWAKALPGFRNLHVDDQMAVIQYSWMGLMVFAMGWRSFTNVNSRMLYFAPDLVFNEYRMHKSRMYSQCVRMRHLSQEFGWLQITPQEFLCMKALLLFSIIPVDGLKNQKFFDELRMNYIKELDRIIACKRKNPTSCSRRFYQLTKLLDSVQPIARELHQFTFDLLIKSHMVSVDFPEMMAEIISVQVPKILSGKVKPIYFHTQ
Method in brief: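 Using 22Rv1 cells held in assay medium, we dosed compounds (100 uM maximum final, 1:4 serial, eight points, 0.5% DMSO at top) and recorded cell-electrode impedance; the 80 hr timepoint was analyzed against DMSO.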

CCC(C)(C)C1CCC(OC)CC1 (stereo not drawn)
outcome [1]: inactive
outcome [2]: inactive
outcome [3]: inactive

O=C(c1ccc(OCCN2CCCCC2)cc1)c1c(-c2ccc(O)cc2)sc2cc(O)ccc12
AC50 [1]: 50 µM (active)
AC50 [2]: 21.7 µM (active)
AC50 [3]: 11.1 µM (active) and 17.8 µM (active) and 18 µM (active)

COc1ccc(OC)cc1
outcome [1]: inactive

CC/C(=C(\c1ccccc1)c1ccc(OCCN(C)C)cc1)c1ccccc1
outcome [4]: inactive
AC50 [2]: 11 µM (active)
outcome [2]: inactive
AC50 [3]: 17.7 µM (active) [middle of 5 runs]
outcome [5]: inactive
outcome [6]: inactive
outcome [7]: inactive
outcome [8]: inactive
outcome [9]: inactive
outcome [10]: inactive
outcome [11]: inactive
outcome [12]: inactive

C=CC(C)CCCC(C)(C)O (stereo not drawn)
outcome [1]: inactive

CCOCC(C)O (stereo not drawn)
outcome [1]: inactive
outcome [2]: inactive

CCc1cccc(O)c1
outcome [1]: inactive
outcome [2]: inactive
outcome [3]: inactive

CCCc1ccc(N)cc1
outcome [1]: inactive
outcome [2]: inactive
outcome [3]: inactive

C#C[C@]1(O)CC[C@H]2[C@@H]3CCc4cc(O)ccc4[C@H]3CC[C@@]21C
AC50 [13]: 0.000273 µM (active)
AC50 [2]: 30.5 µM (active)
outcome [2]: inactive
AC50 [14]: 0.0393 nM (active)
AC50 [15]: 0.0617 nM (active)
AC50 [16]: 0.0403 nM (active)
outcome [5]: inactive
outcome [6]: inactive
outcome [7]: inactive
outcome [10]: inactive
outcome [17]: inactive
outcome [11]: inactive
outcome [12]: inactive

c1coc(CNc2ncnc3nc[nH]c23)c1
outcome [1]: inactive
outcome [2]: inactive

CC(C)(C)c1ccc(S)cc1
outcome [1]: inactive

O=C1OC2(c3ccc(O)cc3Oc3cc(O)ccc32)c2ccccc21
outcome [1]: inactive
outcome [2]: inactive

O=Cc1ccccc1O
outcome [1]: inactive
outcome [2]: inactive

CN(C)C(=O)Nc1ccccc1
outcome [1]: inactive
outcome [2]: inactive

c1ccc2scnc2c1
outcome [1]: inactive
outcome [3]: inactive

CC(C)(C)c1cccc(O)c1
outcome [1]: inactive
outcome [2]: inactive
outcome [18]: inactive

C=C(C)C(N)=O
outcome [1]: inactive
outcome [2]: inactive

CC(=O)CC(=O)N(C)C
outcome [1]: inactive
outcome [2]: inactive

COC(=O)c1cccc(C(=O)OC)c1
outcome [1]: inactive
outcome [2]: inactive
outcome [18]: inactive

Cc1cccc(O)c1
outcome [1]: inactive
outcome [2]: inactive

CCCCCCCCCOS(=O)(=O)O
outcome [1]: inactive
outcome [2]: inactive

CC(=O)C1C(=O)C=C(C)OC1=O (stereo not drawn)
outcome [1]: inactive
outcome [2]: inactive
outcome [3]: inactive

c1ccc(OCCOc2ccccc2)cc1
outcome [1]: inactive
outcome [2]: inactive
outcome [3]: inactive

CCCCCCOc1ccc(O)cc1
AC50 [1]: 10.9 µM (active)
AC50 [2]: 10.4 µM (active)
AC50 [3]: 67.3 µM (active)
AC50 [18]: 13.3 µM (active)

CC(=O)Oc1c(C)c(C)c2c(c1C)CC[C@@](C)(CCC[C@H](C)CCC[C@H](C)CCCC(C)C)O2
outcome [1]: inactive

CC(O)CN (stereo not drawn)
outcome [1]: inactive
outcome [2]: inactive
outcome [3]: inactive

CCCCCCCCOC(C)=O
outcome [1]: inactive
outcome [2]: inactive
outcome [3]: inactive

OC[C@H]1O[C@@H](O[C@H]2[C@H](O)[C@@H](O)[C@H](O)O[C@@H]2CO)[C@H](O)[C@@H](O)[C@H]1O
AC50 [1]: 0.603 µM (active)

CC1=CCC(C(C)C)=CC1
outcome [1]: inactive

O=C(OCc1ccccc1)c1ccccc1O
outcome [1]: inactive
outcome [2]: inactive
AC50 [3]: 94.3 µM (active)

C[C@]12CC[C@@H]3c4ccc(O)cc4CC[C@H]3[C@@H]1CC[C@@H]2O
AC50 [1]: 0.05 µM (active)
outcome [1]: inactive
AC50 [2]: 85.9 µM (active)
outcome [2]: inactive

CC12CCC(C1)C(C)(C)C2O (stereo not drawn)
outcome [1]: inactive
outcome [2]: inactive
outcome [3]: inactive

CN1CCc2cccc3c2[C@H]1Cc1ccc(O)c(O)c1-3
AC50 [1]: 11.4 µM (active)
AC50 [2]: 4.25 µM (active)
AC50 [3]: 7.27 µM (active)
